Molecules are shown by their SMILES. Records with an inconclusive call do not appear. Active and inactive are the calls of the source. Unless noted, calls come from the whole dose curve; as a rule, active = well fitted curve in the direction sought with a large enough effect; inconclusive = small, poorly fitted or top-dose-only effect, or another doubt; inactive = no such curve, though single readings can be large; an effect the other way counts as inactive or inconclusive.

These results are taken from PubChem BioAssay (NCATS).

The target in assay [1] is Lysosomal acid glucosylceramidase (Homo sapiens) (UniProt P04062). The assay can be described thus: Glucocerebrosidase-p2 (AID 348; in the data active = potency below about 10 µM; note: potency is the fitted concentration of half-maximal effect). The following applies: purified GBA, blue fluorogenic substrate, 40 min. The method in brief:
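Compounds titrated from 0.6 nM upwards against 0.2 nM enzyme in pH 5.9 citric acid/KH2PO4, taurocholate, tween-20; blue fluorogenic substrate 80 uM, 40 min room temperature, stopped and read Ex 365/Em 440 for AC50.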

A short description of assay [2]: AP1 Signaling Pathway (AID 357; active = well fitted curve in either direction with a large enough effect, not every such curve was filed as active; note: % is set by controls: 0 for no effect and ±100 for the full control effect). The note with it: ME-180 AP-1-bla reporter, EGF-induced, beta-lactamase ratio, 5 h; at 7.69 µM (top of the series) unless noted. Summed up: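 Titration-series screen for positive or negative modulators of EC50 EGF-induced signaling in ME-180 cells carrying an AP-1-driven beta-lactamase reporter. After 5 hours at 37 degrees Celsius, CCF4 460nm/530nm emission ratio gave %Activity; AC50 values derived.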

Assay [3] deals with Cytochrome P450 1A2 (Homo sapiens) (UniProt P05177). The assay can be described thus: p450-cyp1a2 (AID 410; calls by dose curve; note: potency is the fitted concentration of half-maximal effect;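 for activity change, negative = inhibition: -100% = full effect of reference inhibitor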). The note with it: recombinant CYP1A2, luciferin-ME demethylation, luminescence; series mostly up to 57 µM. The method in brief:
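Luminescent readout of luciferin formed from Luciferin-ME by human CYP1A2; data normalized against complete inhibition by 57 uM furafylline. Enzyme 20nM, substrate 100uM at Km, 100mM KPO4 buffer, 60 min reaction at room temperature.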

Assay [4] is described as follows: Stat Signaling Pathway (AID 446; active = well fitted curve in either direction with a large enough effect, not every such curve was filed as active;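 note: ME-180 cervical cancer cells given 40 pM IL-6 alongside compound; SIE-controlled beta-lactamase reporter measured as 460/530 nm FRET emission ratio; % is set by controls: 0 for no effect and ±100 for the full control effect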). The note with it: ME-180 (cervical carcinoma) SIE beta-lactamase reporter, IL-6 stimulated, 5 h; at 7.69 µM (top of the series) unless noted. Summed up:
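IL-6/STAT signaling read in ME-180 cells via an SIE beta-lactamase reporter. Stimulus was 40 pM IL-6 (its AC50) for 5 hrs, so both activation and inhibition register.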

Assay [5] deals with Glucocorticoid receptor (Homo sapiens) (UniProt P04150). The assay can be described thus: GR-EFC Redistribution (AID 451; calls by dose curve; note: potency is the fitted concentration of half-maximal effect). The following applies: CHO-K1 GR-EFC translocation, beta-gal luminescence, 2 h. Summed up: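 Translocation of GR-ED fusion to nuclear EA restores b-gal, read by luminescence after 1 h room-temperature detection. Engineered CHO-K1 biosensor cells, 1,000/well, exposed 2 h at 37 C to titrations up to 46 uM final.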
Glucocorticoid receptor (Homo sapiens), sequence (P04150 whole entry, looked up, the tested form may be a part): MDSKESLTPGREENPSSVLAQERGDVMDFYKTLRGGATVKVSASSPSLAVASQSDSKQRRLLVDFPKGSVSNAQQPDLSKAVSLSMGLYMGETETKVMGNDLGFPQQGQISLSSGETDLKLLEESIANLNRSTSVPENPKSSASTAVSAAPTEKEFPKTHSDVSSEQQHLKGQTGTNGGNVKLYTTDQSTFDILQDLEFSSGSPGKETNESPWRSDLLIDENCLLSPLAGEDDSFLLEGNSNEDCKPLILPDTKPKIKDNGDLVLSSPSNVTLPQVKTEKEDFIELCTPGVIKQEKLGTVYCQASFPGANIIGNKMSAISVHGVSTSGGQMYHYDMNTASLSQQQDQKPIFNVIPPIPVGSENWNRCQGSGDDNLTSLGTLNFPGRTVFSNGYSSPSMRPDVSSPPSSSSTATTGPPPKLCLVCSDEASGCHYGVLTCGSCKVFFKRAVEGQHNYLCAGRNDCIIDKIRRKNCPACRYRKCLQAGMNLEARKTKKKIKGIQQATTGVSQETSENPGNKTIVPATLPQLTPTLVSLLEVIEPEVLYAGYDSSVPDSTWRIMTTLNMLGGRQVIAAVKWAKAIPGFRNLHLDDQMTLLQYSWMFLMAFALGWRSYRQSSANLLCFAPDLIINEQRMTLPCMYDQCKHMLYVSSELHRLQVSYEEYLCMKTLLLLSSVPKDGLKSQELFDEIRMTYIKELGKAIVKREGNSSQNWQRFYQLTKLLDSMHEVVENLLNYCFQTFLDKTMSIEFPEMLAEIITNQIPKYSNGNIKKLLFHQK

In assay [6] the target is Mitogen-activated protein kinase 10 (Mus musculus) (UniProt Q61831). Kind of assay: JNK3 AlphaScreen Assay (AID 530; active = well fitted curve in either direction with a large enough effect, not every such curve was filed as active;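 note: kinase came from lysate of stimulated human HepG2 cells; signal reports phosphorylation of biotinylated GST-cJun 1-79 at Ser73 with 10 µM ATP; % is set by controls: 0 for no effect and ±100 for the full control effect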). The note with it: JNK3 lysate, c-Jun phosphorylation; series mostly up to 57.1 µM. Summed up: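 Compound titrations were preincubated 15 minutes at room temperature with substrate, antibody and pre-activated JNK3-containing HepG2 lysate. Reactions were started with 10 uM ATP and stopped with EDTA-containing bead buffer for AlphaScreen detection.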

In assay [7] the target is 3',5'-cyclic-AMP phosphodiesterase 4B (Homo sapiens) (UniProt Q07343). The assay can be described thus: qHTS Assay for Inhibitors of PDE-IV (AID 607; active = well fitted activation curve with a large enough effect in the main read-out, with a control signal flat, not every such curve was filed as active; note: % of control where 0% means no effect). The following applies: HEK293 ACTOne CNG channel cells, membrane potential fluorescence; series mostly up to 22.9 µM. The method in brief: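 Live HEK293 cells with a modified cyclic nucleotide-gated (CNG) channel report intracellular cAMP via membrane-potential dye fluorescence (ex 535/em 590 nm). Endogenous PDE-IV was targeted. Compounds were tested at up to 22.9 uM final; RO 20-1724 100 uM served as control.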
3',5'-cyclic-AMP phosphodiesterase 4B (Homo sapiens), sequence (Q07343 whole entry, looked up): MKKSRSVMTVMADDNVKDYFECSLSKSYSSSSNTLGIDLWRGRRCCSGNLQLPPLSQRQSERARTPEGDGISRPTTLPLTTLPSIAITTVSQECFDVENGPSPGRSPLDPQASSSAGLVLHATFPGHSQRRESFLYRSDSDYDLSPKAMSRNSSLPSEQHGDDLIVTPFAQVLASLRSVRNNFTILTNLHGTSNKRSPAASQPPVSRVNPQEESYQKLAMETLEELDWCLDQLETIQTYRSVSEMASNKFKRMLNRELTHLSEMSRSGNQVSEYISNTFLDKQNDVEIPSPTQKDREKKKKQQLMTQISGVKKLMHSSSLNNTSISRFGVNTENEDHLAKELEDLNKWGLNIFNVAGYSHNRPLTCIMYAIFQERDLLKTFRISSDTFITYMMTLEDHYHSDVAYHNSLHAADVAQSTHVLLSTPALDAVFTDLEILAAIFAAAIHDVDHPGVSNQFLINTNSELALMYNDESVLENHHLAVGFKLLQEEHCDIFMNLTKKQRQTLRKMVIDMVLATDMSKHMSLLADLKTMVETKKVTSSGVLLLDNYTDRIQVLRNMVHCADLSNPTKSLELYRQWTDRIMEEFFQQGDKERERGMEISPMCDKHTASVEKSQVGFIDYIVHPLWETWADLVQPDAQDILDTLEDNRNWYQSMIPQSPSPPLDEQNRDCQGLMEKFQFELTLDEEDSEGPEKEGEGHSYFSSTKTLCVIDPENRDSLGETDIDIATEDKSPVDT
(In qHTS, concentration-response curves come from the screen itself.)

Assay [8] can be described thus: qHTS Assay for Lipid Storage Modulators (AID 1519; calls by dose curve). The following applies: Drosophila S3 cells, BODIPY lipid droplet/cell ratio, laser cytometry, cells loaded with oleic acid; for activity change, negative = inhibition: at 57.5 µM (top of the series). The method in brief:
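Cells seeded at 5,000 per well were treated with compounds over a concentration series and loaded with oleic acid (400 uM, as added). Lipid droplet fluorescence (488 nm excitation, 500-530 nm channel) was read by laser-scanning cytometry and normalized to 20 uM Triacsin C.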

Assay [9] is described as follows: Primary qHTS for small molecule stabilizers of the endoplasmic reticulum resident proteome: Secreted ER Calcium Modulated Protein (SERCaMP) assay (AID 1508630). Note: % is set by controls: 0 for no effect and ±100 for the full control effect. The note with it: SH-SY5Y GLuc-SERCaMP (Gaussia luciferase released on ER calcium loss) secretion, thapsigargin, luminescence; series mostly up to 38.4 µM. The method in brief: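 GLuc-SERCaMP-expressing SH-SY5Y cells, pretreated 16 h with compound, are challenged with thapsigargin to empty ER calcium stores; after 4 h, coelenterazine is added directly to the medium and luminescence is imaged.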

For assay [10], the target named is Cytochrome P450 2C9 (Homo sapiens) (UniProt P11712). The assay can be described thus: qHTS Assay for Inhibitors and Substrates of Cytochrome P450 2C9 (AID 883). Note: potency is the fitted concentration of half-maximal effect; nearly all actives have a fitted effect of over 60% in size. The note with it: recombinant CYP2C9, luciferin-H luminescence, 60 min; series mostly up to 57.1 µM. The method in brief: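 Inhibition of CYP2C9 is scored as loss of luminescence, with 57uM sulphaphenazole defining 100% inhibition. Substrate Luciferin-H is used at 100uM, equal to its KM; enzyme at 10nM in 25mM KPO4, 60 min at 37C with NADPH regeneration.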
Cytochrome P450 2C9 (Homo sapiens), sequence (P11712 whole entry, looked up): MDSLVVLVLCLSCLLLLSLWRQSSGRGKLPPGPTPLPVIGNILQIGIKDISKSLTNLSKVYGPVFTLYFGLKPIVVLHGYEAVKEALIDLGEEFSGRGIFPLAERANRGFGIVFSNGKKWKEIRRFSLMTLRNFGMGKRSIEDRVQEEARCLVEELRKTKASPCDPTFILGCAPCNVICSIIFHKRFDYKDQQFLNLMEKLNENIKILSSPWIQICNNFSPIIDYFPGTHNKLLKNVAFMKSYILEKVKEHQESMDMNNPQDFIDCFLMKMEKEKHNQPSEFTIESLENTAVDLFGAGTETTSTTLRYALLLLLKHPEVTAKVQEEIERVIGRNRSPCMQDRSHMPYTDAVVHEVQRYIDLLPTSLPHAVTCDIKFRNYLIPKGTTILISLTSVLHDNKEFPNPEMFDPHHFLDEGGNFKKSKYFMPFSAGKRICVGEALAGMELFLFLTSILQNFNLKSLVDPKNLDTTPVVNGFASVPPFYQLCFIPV

The target in assay [11] is Cytochrome P450 3A4 (Homo sapiens) (UniProt P08684). Kind of assay: qHTS Assay for Inhibitors and Substrates of Cytochrome P450 3A4 (AID 884). Note: nearly all actives have a fitted effect of over 50% in size. Note: potency is the fitted concentration of half-maximal effect. The following applies: recombinant CYP3A4, Luciferin-PPXE luminescence; series mostly up to 57.1 µM. The method in brief: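 20 nM human CYP3A4 with 25 uM Luciferin-PPXE (at KM) in 200 mM KPO4, preincubated 10 min with compound; NADPH regeneration started a 60 min RT reaction. Luciferin detected by luminescence, normalized to 57 uM ketoconazole as full inhibition.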
Cytochrome P450 3A4 (Homo sapiens), sequence (P08684 whole entry, looked up): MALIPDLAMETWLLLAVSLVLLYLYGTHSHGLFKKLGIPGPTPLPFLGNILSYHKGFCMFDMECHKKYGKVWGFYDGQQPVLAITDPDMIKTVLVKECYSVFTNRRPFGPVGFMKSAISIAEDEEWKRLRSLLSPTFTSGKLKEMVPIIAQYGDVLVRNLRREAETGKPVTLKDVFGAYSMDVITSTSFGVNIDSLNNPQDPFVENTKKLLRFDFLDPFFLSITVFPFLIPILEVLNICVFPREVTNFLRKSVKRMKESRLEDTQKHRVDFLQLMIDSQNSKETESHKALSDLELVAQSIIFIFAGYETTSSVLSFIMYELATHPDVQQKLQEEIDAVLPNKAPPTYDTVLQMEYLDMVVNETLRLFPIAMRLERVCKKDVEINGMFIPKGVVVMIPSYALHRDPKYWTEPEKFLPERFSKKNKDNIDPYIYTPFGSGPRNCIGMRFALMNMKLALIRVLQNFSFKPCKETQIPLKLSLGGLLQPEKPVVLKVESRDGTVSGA

The target in assay [12] is Cytochrome P450 2D6 (Homo sapiens) (UniProt P10635). The assay can be described thus: qHTS Assay for Inhibitors and Substrates of Cytochrome P450 2D6 (AID 891). Note: nearly all actives have a fitted effect of over 60% in size. Note: potency is the fitted concentration of half-maximal effect. The note with it: recombinant CYP2D6, luciferin-ME EGE luminescence; series mostly up to 57.1 µM. The method in brief:
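Human CYP2D6 (5 nM) with 30 uM Luciferin-ME EGE (at Km) in 100 mM KPO4, compound preincubated 10 min, then NADPH regeneration system for 60 min at room temperature. Luciferin read by luminescence; normalized to 1.43 uM quinidine.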

Assay [13] concerns the target Glucocorticoid receptor (Homo sapiens) (UniProt P04150). The assay can be described thus: GR-GFP Redistribution (AID 450;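 active = compounds whose dose series gives a full or clear partial fitted curve of increased nuclear translocation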; note: potency is the fitted concentration of half-maximal effect). The following applies: U2OS GR-GFP nuclear translocation, laser cytometry, 2 h.
Assay [14] concerns the target Cytochrome P450 3A4 (Homo sapiens) (UniProt P08684). The assay can be described thus: qHTS Assay for Activators of Cytochrome P450 3A4 (AID 885). Note: nearly all actives have a fitted effect of over 65% in size. Note: potency is the fitted concentration of half-maximal effect. The following applies: recombinant CYP3A4, Luciferin-PPXE luminescence, 60 min; series mostly up to 57.1 µM. The method in brief: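 Quantitative HTS format: compounds preincubated with 20nM human CYP3A4 and Luciferin-PPXE substrate at KM, reaction started by NADPH regeneration, stopped after 60 min, luciferase luminescence read 20 min later.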

Assay [15] in a line: Confirmation and Secondary Assay for Modulators of Hemoglobin Beta Chain Splicing at IVS2 654 locus (AID 910).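 Note: HeLa cells stably carrying EGFP split by mutant beta-globin IVS2-654 intron; per-well total GFP intensity by laser scanning cytometry after 2-day treatment; % of control where 0% means no effect.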 The following applies: HeLa EGFP-654 splicing reporter, GFP fluorescence, 48 h; series mostly up to 38.3 µM. The method in brief: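 Readout: per-well total peak green fluorescence (488 nm ex, 500–520 nm em) from objects 5–250 µm, reflecting correct splicing of an EGFP-654 reporter. Compounds were applied for 2 days at 37 °C to overnight-plated HeLa EGFP-654 cells; controls were DMSO and 500 nM IVS2-654 PNA.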

The nature of assay [16]: Confirmation and Secondary Assay for Modulators of Hemoglobin Beta Chain Splicing at IVS2 705 locus (AID 930). Note: % of control where 0% means no effect. The following applies: HeLa EGFP-705 splicing reporter, GFP fluorescence, 48 h; series mostly up to 38.3 µM. Summed up: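 Fluorescence gain (488 nm laser, 500-520 nm PMT) reflects restored correct splicing of a mutant IVS2-705 intron inside EGFP in stably transfected HeLa cells after 2-day compound treatment.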

The target of assay [17] is Ubiquitin carboxyl-terminal hydrolase 1 (Homo sapiens) (UniProt O94782). Kind of assay: Inhibitors of USP1/UAF1: Pilot qHTS (AID 504865).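 Note: rhodamine fluorescence freed from ubiquitin-rhodamine substrate followed over time; top concentration of the series differs between compounds; % is set by controls: 0 for no effect and ±100 for the full control effect; nearly all actives have a fitted effect of over 35% in size.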 The note with it: purified USP1/UAF1, Ub-rhodamine cleavage fluorescence; series mostly up to 54.9 µM. The method in brief: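 1nM USP1/UAF1 + cpd, 15 min RT; start w/ Ub-Rho 150nM final; kinetic FL 480/540 nm, 6 reads q60 s. Buffer 50mM HEPES pH 7.8, 0.5mM EDTA, 1mM TCEP, 0.01% Tween-20, 0.1 mg/ml BSA.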
Ubiquitin carboxyl-terminal hydrolase 1 (Homo sapiens), sequence (O94782 whole entry, looked up): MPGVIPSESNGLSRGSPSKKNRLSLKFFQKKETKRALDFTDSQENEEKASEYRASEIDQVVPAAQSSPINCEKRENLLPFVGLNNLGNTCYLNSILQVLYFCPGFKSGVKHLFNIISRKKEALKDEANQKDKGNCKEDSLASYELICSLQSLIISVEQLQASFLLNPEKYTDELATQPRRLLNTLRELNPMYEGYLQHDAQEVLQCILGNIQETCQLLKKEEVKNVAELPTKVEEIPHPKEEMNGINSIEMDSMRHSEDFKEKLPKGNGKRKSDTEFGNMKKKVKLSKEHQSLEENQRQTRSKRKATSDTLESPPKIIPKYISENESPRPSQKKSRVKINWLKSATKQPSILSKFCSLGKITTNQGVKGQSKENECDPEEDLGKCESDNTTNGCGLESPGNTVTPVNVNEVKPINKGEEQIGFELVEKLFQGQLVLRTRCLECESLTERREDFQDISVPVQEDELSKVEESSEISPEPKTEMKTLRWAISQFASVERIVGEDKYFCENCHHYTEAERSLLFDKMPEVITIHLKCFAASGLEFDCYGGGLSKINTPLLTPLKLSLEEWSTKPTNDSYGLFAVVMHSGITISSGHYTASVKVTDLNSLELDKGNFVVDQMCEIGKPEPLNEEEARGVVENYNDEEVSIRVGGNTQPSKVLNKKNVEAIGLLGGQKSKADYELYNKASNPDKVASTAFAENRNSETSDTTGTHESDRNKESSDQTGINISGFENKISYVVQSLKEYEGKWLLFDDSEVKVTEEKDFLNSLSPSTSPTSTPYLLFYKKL

[18] abbreviates: measured here: cell count channel max response.
[19] abbreviates: measured here: lipid channel max response.

Lysosomal acid glucosylceramidase (Homo sapiens), sequence (P04062 whole entry, looked up): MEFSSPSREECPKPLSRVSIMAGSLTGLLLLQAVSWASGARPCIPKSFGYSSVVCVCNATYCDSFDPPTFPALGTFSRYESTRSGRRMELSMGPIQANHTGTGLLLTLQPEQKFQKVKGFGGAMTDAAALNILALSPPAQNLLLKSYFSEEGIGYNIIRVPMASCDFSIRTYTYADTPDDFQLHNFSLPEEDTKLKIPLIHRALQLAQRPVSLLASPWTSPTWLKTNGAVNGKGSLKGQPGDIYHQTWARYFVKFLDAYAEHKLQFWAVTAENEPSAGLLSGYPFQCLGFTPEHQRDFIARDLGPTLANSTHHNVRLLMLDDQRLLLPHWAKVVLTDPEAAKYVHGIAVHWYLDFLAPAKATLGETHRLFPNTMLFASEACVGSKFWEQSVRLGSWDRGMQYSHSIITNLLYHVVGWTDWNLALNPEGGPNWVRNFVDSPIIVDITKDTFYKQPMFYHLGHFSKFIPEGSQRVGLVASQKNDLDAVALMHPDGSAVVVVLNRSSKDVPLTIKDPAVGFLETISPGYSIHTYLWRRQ
Cytochrome P450 1A2 (Homo sapiens), sequence (P05177 whole entry, looked up): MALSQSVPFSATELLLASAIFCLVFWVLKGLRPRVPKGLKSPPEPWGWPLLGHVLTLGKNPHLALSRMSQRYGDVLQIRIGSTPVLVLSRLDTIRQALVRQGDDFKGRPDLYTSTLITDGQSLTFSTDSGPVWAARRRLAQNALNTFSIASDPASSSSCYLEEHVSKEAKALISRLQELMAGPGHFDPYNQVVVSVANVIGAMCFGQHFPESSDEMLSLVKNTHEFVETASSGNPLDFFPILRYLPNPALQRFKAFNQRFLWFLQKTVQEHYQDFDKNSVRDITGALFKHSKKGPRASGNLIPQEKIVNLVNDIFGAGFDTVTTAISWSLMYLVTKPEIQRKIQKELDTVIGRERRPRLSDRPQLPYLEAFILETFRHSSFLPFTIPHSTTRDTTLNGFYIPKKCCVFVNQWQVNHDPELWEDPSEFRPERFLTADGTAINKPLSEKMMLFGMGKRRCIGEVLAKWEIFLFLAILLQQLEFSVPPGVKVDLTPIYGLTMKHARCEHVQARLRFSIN
Cytochrome P450 2D6 (Homo sapiens), sequence (P10635 whole entry, looked up): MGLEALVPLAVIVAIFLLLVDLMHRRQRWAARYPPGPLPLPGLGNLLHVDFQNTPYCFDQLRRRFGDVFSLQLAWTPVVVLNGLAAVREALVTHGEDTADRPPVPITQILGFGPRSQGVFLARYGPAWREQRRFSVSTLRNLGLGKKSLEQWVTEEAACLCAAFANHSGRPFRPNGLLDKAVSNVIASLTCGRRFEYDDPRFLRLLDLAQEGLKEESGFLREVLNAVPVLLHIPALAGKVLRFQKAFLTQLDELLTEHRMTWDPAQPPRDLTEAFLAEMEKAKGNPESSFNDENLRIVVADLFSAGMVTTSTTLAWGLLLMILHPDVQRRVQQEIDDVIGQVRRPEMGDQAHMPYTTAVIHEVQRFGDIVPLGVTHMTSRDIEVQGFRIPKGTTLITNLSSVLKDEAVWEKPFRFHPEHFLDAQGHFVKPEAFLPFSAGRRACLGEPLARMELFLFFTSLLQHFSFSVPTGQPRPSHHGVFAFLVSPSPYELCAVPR

`COc1ccccc1CN1CCC2(CC1)CCN(C(=O)c1ccco1)CC2`: the Potency in [1] is > 11.4 µM (inactive); in [5], > 46 µM (inactive). For the same compound, the activity change, negative = inhibition was -17.3% (inactive) in assay [2] and 3.05% (inactive) in [8]. The Potency entry in assay [3], in assay [6] and in assay [7] was “inactive” in each case. The activity, negative = inhibition in assay [4] is -4.26% (inactive). Moreover, the max response in assay [8] (setting [18]) worked out at 1.79%; in [8] (setting [19]), 7.5%. In addition, the result in assay [9] was inactive.

`CN1CCCC2(CCN(C(=O)c3cccc(F)c3)CC2)C1`: the Potency in assay [1] was > 11.4 µM (inactive); in [3], 31.6 µM (active); in [5], > 46 µM (inactive); in assay [10], 20 µM (active). Further, the activity change, negative = inhibition in assay [2] is -7.14% (inactive); in assay [8], 0.413% (inactive). The activity, negative = inhibition in [4] is 6.64% (inactive). Moreover, the Potency entry in assay [6], in assay [7], in assay [11] and in assay [12] was “inactive” each time. Further, the max response was found to be 7.52% in assay [8] (setting [18]) and 10.1% in [8] (setting [19]). Also, the outcome in assay [9] was inactive.

As for `CN(C)c1ccc(-c2nc(NCc3cccnc3)c3ccccc3n2)cc1`, the Potency in assay [1] was 9.34 µM (active); in assay [3] it was 1.58 µM (active); in assay [13] it was > 46 µM (inactive); in [5], > 46 µM (inactive); in [11] it was 2 µM (active); in assay [12], 7.94 µM (active). The activity change, negative = inhibition is -8.92% (inactive) in assay [2] and 8.26% (inactive) in [8]. The activity, negative = inhibition in assay [4] was 19.7% (inactive). In addition, the Potency result in assay [6], in [7], in [14], in assay [15] and in assay [17] was “inactive” in each case. Moreover, the result in [16] and in assay [9] was inactive. Besides, the values for the max response in assay [8] (setting [18]) and in assay [8] (setting [19]) were -14.2% and -5.05%, respectively.

On to `COc1ccc(C(=O)N2CCC3(CC2)CCN(C(c2ccccc2)c2ccccc2)CC3)cc1`, for which the Potency in assay [1] was > 11.4 µM (inactive); in assay [5], > 46 µM (inactive); in assay [14], 3.16 µM (active). Also, the activity change, negative = inhibition in assay [2] is 4.01% (inactive); in assay [8] it was 2.48% (inactive). In addition, the Potency result in [3], in assay [6], in assay [7] and in assay [11] was “inactive” throughout. In addition, the activity, negative = inhibition in assay [4] was -17.5% (inactive). Moreover, the values for the max response in [8] (setting [18]) and in assay [8] (setting [19]) were 13.4% and 21.1%, respectively. Also, the outcome in assay [9] was inactive.

`O=C(Nc1ccccc1)N1CCCC2(CCN(S(=O)(=O)c3ccccc3)CC2)C1`: the Potency is > 11.4 µM (inactive) in assay [1], 15.8 µM (active) in assay [3] and > 46 µM (inactive) in assay [5]. Besides, the figures for the activity change, negative = inhibition in [2] and in [8] were -18.5% (inactive) and 0.932% (inactive), respectively. In addition, the activity, negative = inhibition in [4] is -7.13% (inactive). For the same compound, the Potency result in [6], in assay [7] and in assay [14] was “inactive” each time. Moreover, the max response in assay [8] (setting [18]) was found to be 19.2%; in [8] (setting [19]) it was 22%. Besides, the result in [9] was inactive.

With `CS(=O)(=O)N1CCC2(CCCN(C(c3ccccc3)c3ccccc3)C2)CC1`, the Potency in assay [1] is > 11.4 µM (inactive); in [5], > 46 µM (inactive); in [11] it was 3.98 µM (active); in assay [12] it was 5.01 µM (active). Also, the activity change, negative = inhibition in assay [2] is -6.2% (inactive); in assay [8], 2.84% (inactive). The Potency result in assay [3], in assay [6], in assay [7] and in assay [14] was “inactive” throughout. Besides, in assay [4], the activity, negative = inhibition is 12.1% (inactive). Further, the max response in assay [8] (setting [18]) was 13.3%; in [8] (setting [19]), 16.2%. Besides, the outcome in [9] was inactive.
